Experimental data: PubChem BioAssay
A number with no mark means an inactive call. For some assays here: Measured potencies and affinities stand elsewhere. Activity calls are given as the source filed them. Unless noted, no rule for the calls is given here.

Experiments:
[1] = antimalarial activity against Dd2 strain (AID 2302;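 active = growth inhibition above 50% at the single 2 µM test dose, taken to imply half-maximal potency below 2 µM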;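 also: 0% = DMSO untreated growth and 100% = chloroquine plus artemisinin killed control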); details: P. falciparum Dd2 in RBCs, LDH growth readout, 72 h; at 2 µM; active compounds read high
[2] = HepG2 cytotoxicity, primary screen, cytotoxicity control for P. falciparum antimalarial project, cell-based, ATP luminescence (AID 2303;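 active = inhibition above 50%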;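 also: 0% = DMSO wells and 100% = digitonin-killed cells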); details: HepG2 viability, 24-48 h, at 10 µM, active compounds read high
[3] = target: L-lactate dehydrogenase (Plasmodium falciparum (isolate CDC / Honduras)) (UniProt Q27743); test: PfLDH activity inhibition – cell lysate, 3D7 strain, counter-screen for P. falciparum growth inhibition project (AID 2304);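 also: 0% = vehicle and 100% = reference inhibitor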; details: P. falciparum 3D7 crude extract, LDH APAD/NBT absorbance; at 2 µM; active compounds read high
L-lactate dehydrogenase (Plasmodium falciparum (isolate CDC / Honduras)), sequence (Q27743 whole entry, looked up): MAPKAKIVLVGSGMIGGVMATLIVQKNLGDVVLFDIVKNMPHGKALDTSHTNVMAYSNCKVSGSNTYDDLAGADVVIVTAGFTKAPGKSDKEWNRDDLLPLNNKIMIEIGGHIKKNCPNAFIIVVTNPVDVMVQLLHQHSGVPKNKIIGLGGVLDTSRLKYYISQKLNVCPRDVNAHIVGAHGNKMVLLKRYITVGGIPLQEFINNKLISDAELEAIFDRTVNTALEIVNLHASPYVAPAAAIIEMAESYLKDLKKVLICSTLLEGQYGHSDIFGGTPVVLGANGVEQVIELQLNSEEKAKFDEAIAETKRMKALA

[4] = inhibition of 3D7 malaria parasite growth – strain 3D7 (AID 2306);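 also: 0% = DMSO wells and 100% = chloroquine plus artemisinin control wells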; details: P. falciparum 3D7 erythrocytic growth, LDH absorbance, 72 h; at 2 µM; active compounds read high
[5] = target: Calcium-dependent protein kinase 1 (Plasmodium falciparum (isolate 3D7)) (UniProt P62344); test: PfCDPK1 kinase inhibitors, biochemical, TCAMS library (AID 1159585; cut-off not given, nearly all actives have IC50 up to about 0.98 µM;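 also: inhibitors leave more ATP so luminescence rises with inhibition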); details: recombinant PfCDPK1, Kinase-Glo ATP depletion luminescence
Calcium-dependent protein kinase 1 (Plasmodium falciparum (isolate 3D7)), sequence (P62344 whole entry, looked up): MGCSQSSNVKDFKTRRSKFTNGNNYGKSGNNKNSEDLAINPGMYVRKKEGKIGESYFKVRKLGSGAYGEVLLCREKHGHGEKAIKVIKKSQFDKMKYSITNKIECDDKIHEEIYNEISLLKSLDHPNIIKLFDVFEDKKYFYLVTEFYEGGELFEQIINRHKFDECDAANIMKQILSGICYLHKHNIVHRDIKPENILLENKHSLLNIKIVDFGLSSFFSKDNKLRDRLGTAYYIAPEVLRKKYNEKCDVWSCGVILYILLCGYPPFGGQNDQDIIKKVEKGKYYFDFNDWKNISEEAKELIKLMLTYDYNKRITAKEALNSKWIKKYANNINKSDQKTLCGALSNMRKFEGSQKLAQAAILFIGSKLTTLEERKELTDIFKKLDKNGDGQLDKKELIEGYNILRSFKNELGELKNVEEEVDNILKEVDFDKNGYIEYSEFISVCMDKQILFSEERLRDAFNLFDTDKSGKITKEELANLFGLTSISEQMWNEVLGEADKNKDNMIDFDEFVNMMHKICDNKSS

[6] = target: Plasmodium falciparum protein kinase 6 (PK6, PF3D7_1337100) (UniProt Q8IDW1); test: PfPK6 kinase inhibitors, biochemical, TCAMS library (AID 1159586); details: recombinant PfPK6, Kinase-Glo ATP depletion luminescence
Plasmodium falciparum protein kinase 6 (PK6, PF3D7_1337100), sequence (Q8IDW1 1-305): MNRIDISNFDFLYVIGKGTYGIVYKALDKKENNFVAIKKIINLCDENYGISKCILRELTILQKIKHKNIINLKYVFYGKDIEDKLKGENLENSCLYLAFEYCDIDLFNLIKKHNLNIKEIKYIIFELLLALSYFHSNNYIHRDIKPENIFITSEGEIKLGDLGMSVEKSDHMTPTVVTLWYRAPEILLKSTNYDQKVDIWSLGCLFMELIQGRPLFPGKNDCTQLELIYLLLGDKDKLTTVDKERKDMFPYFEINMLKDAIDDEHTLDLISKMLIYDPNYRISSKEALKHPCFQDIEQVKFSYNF

[7] = target: Protein kinase 7 (PK7), Plasmodium falciparum 3D7 (PF3D7_0213400) (UniProt Q7YTF7); test: inhibition of Plasmodium PK7 catalytic activity – biochemical, TCAMS antimalarial set, Kinase-Glo luminescence (AID 1159587); details: recombinant PfPK7, Kinase-Glo ATP depletion luminescence
Protein kinase 7 (PK7), Plasmodium falciparum 3D7 (PF3D7_0213400), sequence (Q7YTF7 1-343): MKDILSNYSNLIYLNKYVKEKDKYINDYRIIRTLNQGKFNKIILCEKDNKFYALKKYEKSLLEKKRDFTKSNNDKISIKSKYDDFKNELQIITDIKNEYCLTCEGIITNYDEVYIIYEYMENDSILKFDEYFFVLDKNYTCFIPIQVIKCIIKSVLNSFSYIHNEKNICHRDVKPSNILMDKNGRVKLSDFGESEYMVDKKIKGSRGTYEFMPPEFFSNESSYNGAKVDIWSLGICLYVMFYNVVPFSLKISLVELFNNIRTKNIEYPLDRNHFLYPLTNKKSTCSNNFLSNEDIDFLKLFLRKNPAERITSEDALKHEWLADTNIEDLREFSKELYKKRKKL

[8] = target: Calcium-dependent protein kinase 4 (Plasmodium falciparum (isolate 3D7)) (UniProt Q8IBS5); test: PfCDPK4 kinase inhibitors, biochemical, TCAMS library (AID 1159588; cut-off not given, nearly all actives have IC50 up to about 0.91 µM); details: recombinant PfCDPK4, Kinase-Glo ATP depletion luminescence
Calcium-dependent protein kinase 4 (Plasmodium falciparum (isolate 3D7)), sequence (Q8IBS5 whole entry, looked up): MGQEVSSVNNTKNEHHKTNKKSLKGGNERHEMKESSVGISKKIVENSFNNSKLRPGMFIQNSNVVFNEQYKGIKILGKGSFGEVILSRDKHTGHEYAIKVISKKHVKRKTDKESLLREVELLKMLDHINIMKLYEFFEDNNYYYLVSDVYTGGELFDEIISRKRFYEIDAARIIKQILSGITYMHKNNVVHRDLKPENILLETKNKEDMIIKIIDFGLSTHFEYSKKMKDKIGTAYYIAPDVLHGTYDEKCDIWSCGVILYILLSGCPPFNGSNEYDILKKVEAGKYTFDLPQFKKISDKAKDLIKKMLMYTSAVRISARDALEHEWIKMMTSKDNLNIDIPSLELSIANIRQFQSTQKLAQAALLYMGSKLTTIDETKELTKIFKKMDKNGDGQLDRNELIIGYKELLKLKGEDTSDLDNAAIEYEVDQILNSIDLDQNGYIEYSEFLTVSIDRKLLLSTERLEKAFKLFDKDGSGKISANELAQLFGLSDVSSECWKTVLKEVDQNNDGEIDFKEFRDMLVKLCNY

SMILES	growth inhibition [1]	inhibition [2]	inhibition [3]	growth inhibition [4]	outcome [5]	outcome [6]	outcome [7]	outcome [8]
CCCNCc1ccc(-c2ccc(CN(Cc3cnc(C)cn3)C(=O)c3nn(-c4ccccc4)nc3C)cc2)nc1	49%	22%	0%	99% (active)	inactive	inactive	inactive	inactive
Cc1cc(N2CC=CCC2)nc(/N=C(\N)Nc2ccc(Br)cc2)n1	41%	10%	-3%	98% (active)	inactive	inactive	inactive	inactive
CS(=O)(=O)CCNCc1cccc(-c2cc3nccc(Nc4ccc(Oc5ccccc5)cc4)c3cc2Cl)c1	82% (active)	2%	-3%	100% (active)	inactive	inactive	inactive	inactive
Nc1c2c(nc3ccc(Oc4ccc(Br)cc4Br)cc13)CCCC2	47%	33%	0%	99% (active)	inactive	inactive	inactive	inactive
COc1cc(Nc2nccn3c(-c4ccsc4)cnc23)cc(OC)c1OC	78% (active)	26%	3%	93% (active)	inactive	inactive	inactive	inactive
O=c1cc(NCCC(CNCc2ccoc2)NCc2cc(Br)cc(Br)c2)[nH]c2ccccc12 (stereo not given)	28%	-6%	-1%	92% (active)	inactive	inactive	inactive	inactive
Cc1cc(NCC(c2ccccc2)c2ccccc2)nc(NCC2CCCCC2)n1	93% (active)	12%	3%	100% (active)	inactive	inactive	inactive	inactive
O=C(NC1CCN(c2ccnc3cc(Cl)ccc23)C1)c1ccc(F)cc1F (stereo not given)	100% (active)	31%	2%	100% (active)	inactive	inactive	inactive	inactive
Cc1nc(N=C(N)N)nc2cc3c(cc12)CCC3	58% (active)	17%	5%	90% (active)	inactive	inactive	inactive	inactive
Nc1ncc(OC2CCCCC2)c(N)n1	-1%	-4%	-1%	94% (active)	inactive	inactive	inactive	inactive
Oc1ccc(-c2nc3c(N4CCN(Cc5ccccc5)CC4)cccc3n2C2CCNCC2)cc1	7%	-1%	0%	85% (active)	inactive	inactive	inactive	inactive
O=C(Cn1c(CCc2cccc(F)c2F)nc(=O)c2ccccc21)N(Cc1ccc(-c2ccc(C(F)(F)F)cc2)cc1)C1CCN(C2CCSCC2)CC1	93% (active)	97% (active)	0%	99% (active)	inactive	inactive	inactive	inactive
Cc1[nH]c(C)c(-c2ccc(C#Cc3ccc(F)cc3F)cc2)c(=O)c1Br	98% (active)	11%	-1%	97% (active)	inactive	inactive	inactive	inactive
O=C(NCCNc1ccnc(NCc2ccc(F)cc2)n1)c1cc2ccccc2s1	17%	6%	-5%	99% (active)	inactive	inactive	inactive	inactive
COc1ccc(C2CC(c3cccs3)=NN2C(=O)c2ccco2)cc1OC (stereo not given)	97% (active)	-3%	4%	101% (active)	inactive	inactive	inactive	inactive
CC(C)N1CCC(NCc2ccc(-c3ccc(Cl)cc3)cc2)CC1	48%	50% (active)	-3%	99% (active)	inactive	inactive	inactive	inactive
COc1ccc2ccccc2c1CCCCN1CCN(CC(c2ccc(F)cc2)N2CCN(C3CCCC3)CC2)CC1 (stereo not given)	51% (active)	88% (active)	6%	88% (active)	inactive	inactive	inactive	inactive
COc1cc(OC)nc(-c2cccc(NC(=O)c3ccc4c(=O)n(CCN5CCCCC5)cnc4c3)c2)n1	86% (active)	11%	-1%	100% (active)	inactive	inactive	inactive	inactive
CC1(C)N=C(N)N=C(N)N1c1ccc(Oc2ccc(Cl)cc2)c(Cl)c1	20%	13%	-2%	97% (active)	inactive	inactive	inactive	inactive
COc1ccc2nccc([C@@H](O)CN3CCC(NCc4cc5cccc(O)c5c(=O)[nH]4)CC3)c2c1	66% (active)	8%	3%	99% (active)	inactive	inactive	inactive	inactive

SMILES	growth inhibition [1]	inhibition [2]	inhibition [3]	growth inhibition [4]	outcome [5]	outcome [6]	outcome [7]	outcome [8]
O=C(Nc1cccc(CN2CCCN(Cc3ccc(O)cc3)CC2)c1)c1ccc2ccccc2n1	22%	13%	-1%	90% (active)	inactive	inactive	inactive	inactive
O=C(Nc1ccc(-c2cccc(-c3nc4ccc(C(F)(F)F)cc4[nH]3)c2)cc1)c1ccoc1	13%	52% (active)	-9%	96% (active)	inactive	inactive	inactive	inactive
CCCCCCNC(=O)C1Cc2c([nH]c3ccc(Br)cc23)C2(CCN(Cc3ccccc3)CC2)N1 (stereo not given)	75% (active)	100% (active)	6%	100% (active)	inactive	inactive	inactive	inactive
CN1CCN(c2ccnc3ccc(NC(=O)Nc4cccc5ccccc45)cc23)CC1	96% (active)	-3%	1%	101% (active)	inactive	inactive	inactive	inactive
CN1CCCC1CCNc1ncc2c(-c3ccc(NC(=O)Nc4cc(C(F)(F)F)ccc4F)cc3)nn(C)c2n1 (stereo not given)	72% (active)	74% (active)	0%	96% (active)	inactive	inactive	inactive	inactive
O=C(COc1ccc(Cl)c(Cl)c1)NCCCCCN1CCCN(C(=O)Nc2ccc(Cl)c(Cl)c2)CC1	7%	29%	3%	93% (active)	inactive	inactive	inactive	inactive
Cn1nc(-c2cccc(CN[C@@H]3CCc4ccc(O)cc43)c2)c2cnc(NCCCN3CCCC3)nc21	-2%	9%	-3%	101% (active)	inactive	inactive	inactive	inactive
Nc1cccc(CNCc2ccc(-c3cccc(-c4nc5ccc(F)cc5[nH]4)c3)cc2)c1	94% (active)	36%	-3%	101% (active)	inactive	inactive	inactive	inactive
COc1ccc2nc3cc(Cl)ccc3c(NCCCCCCNc3c4ccc(Cl)cc4nc4ccc(OC)cc34)c2c1	79% (active)	20%	-5%	96% (active)	inactive	inactive	inactive	inactive
COc1ccc(CCn2c(=N)c(C(=O)NCc3cccnc3)cc3c(=O)n4ccccc4nc32)cc1	5%	16%	-2%	98% (active)	inactive	inactive	inactive	inactive
CC(C)(C)c1ccc(NC(=O)c2cccc(CN3CCCN(Cc4cccc(O)c4)CC3)c2)cc1	69% (active)	97% (active)	4%	101% (active)	inactive	inactive	inactive	inactive
Cc1ccc(-c2cccc3c(NC(=O)Nc4ccc5nccc(N6CCN(C)CC6)c5c4)cccc23)cn1	89% (active)	6%	-7%	90% (active)	inactive	inactive	inactive	inactive
CCOc1ccc(OCC(=O)Nc2nc(-c3ccc(OC)cc3)c(C)s2)cc1	98% (active)	-7%	-8%	99% (active)	inactive	inactive	inactive	inactive
COc1ccc(C2CCN(CCCNC(=O)c3ccc(NC(=O)c4ccc(Cl)cc4)cc3)CC2)c(OC)c1	58% (active)	26%	3%	99% (active)	inactive	inactive	inactive	inactive
CCCCCCCNCc1c(O)ccc2c(CNCCCCCCC)c(O)ccc12	99% (active)	29%	-3%	100% (active)	inactive	inactive	inactive	inactive
Fc1cccc(COc2ccc(Nc3ncnc4sc(C#C[C@H]5CC[C@H](CN6CCOCC6)N5)cc34)cc2Cl)c1	23%	16%	-10%	92% (active)	inactive	inactive	inactive	inactive
Cc1cc(C)c2cc(CNCCCNc3nc4ccccc4[nH]3)[nH]c2c1	-2%	32%	3%	102% (active)	inactive	inactive	inactive	inactive
CC(=O)Nc1ncc(C(=O)Nc2cccc(-c3ccc(-c4nc5ccc(C(F)(F)F)cc5[nH]4)cc3)c2)s1	94% (active)	83% (active)	-4%	101% (active)	inactive	inactive	inactive	inactive
COCCNCc1cccc(-c2ccc3nccc(Nc4cc(O)ccc4C)c3c2)c1	92% (active)	-1%	4%	101% (active)	inactive	inactive	inactive	inactive
O=C(/C=C/c1ccccc1F)NC1CCC(CCN2CCc3ccc(-c4cccnc4)cc3CC2)CC1 (stereo not given)	5%	34%	-4%	92% (active)	inactive	inactive	inactive	inactive
